Measurements published in PubChem BioAssay.
Unmarked numbers belong to inactive results. How the calls were made is not given here.

Biological target: Pantothenate synthetase (Mycobacterium tuberculosis (strain ATCC 25618 / H37Rv)) (UniProt P9WIL5)
Test: Coupled enzyme confirmation of inhibitors against recombinant Mtb PanC (AID 375);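 further: 0% = full reaction with vehicle and 100% = no enzyme background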
Details: coupled enzyme assay; at 10 µM, active compounds read high

Sequence of Pantothenate synthetase (Mycobacterium tuberculosis (strain ATCC 25618 / H37Rv)) (P9WIL5 whole entry, looked up): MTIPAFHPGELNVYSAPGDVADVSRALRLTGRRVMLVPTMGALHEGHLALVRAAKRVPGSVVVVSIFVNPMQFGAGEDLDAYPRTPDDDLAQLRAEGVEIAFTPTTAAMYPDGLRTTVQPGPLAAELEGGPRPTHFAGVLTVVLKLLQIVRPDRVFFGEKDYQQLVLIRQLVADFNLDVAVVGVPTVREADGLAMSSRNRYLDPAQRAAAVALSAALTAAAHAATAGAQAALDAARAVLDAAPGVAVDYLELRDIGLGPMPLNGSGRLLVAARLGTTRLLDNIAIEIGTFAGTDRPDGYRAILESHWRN

Compound: C=CCn1c(COc2ccccc2F)nnc1SCC(=O)N1CC(=O)Nc2ccccc21
- inhibition: 1%

Compound: Cc1ccc2[nH]c3c(=O)n(CCCN4CCN(C)CC4)cnc3c2c1
- inhibition: 4%

Compound: CC1(C)C(c2ccccc2)=NC(c2ccccc2)N1O (stereo not drawn)
- inhibition: 3%

Compound: CC1CN(CC(O)COc2ccc(C(C)C)cc2)CC(C)O1 (stereo not drawn)
- inhibition: 0%

Compound: CC1=C(C(=O)Nc2ccccc2)C(c2cccs2)C(C#N)=C(SCC#N)N1 (stereo not drawn)
- inhibition: 5%

Compound: CC(=O)OCCNc1cc(N2CCN(C)CC2)c2noc3c2c1C(=O)c1ccccc1-3
- inhibition: 0%

Compound: Clc1cccc(Nc2c3c(nc4ncnn24)CCC3)c1
- inhibition: 0%

Compound: Cc1ccc2c(c1C)NC(C(=O)O)C1CC=CC21 (stereo not drawn)
- inhibition: 0%

Compound: CCOC(=O)Cn1c(=O)c(-c2ccccc2N)nc2ccccc21
- inhibition: 3%

Compound: CCOCCCNC(=O)C1CCN(S(=O)(=O)c2c(C)noc2/C=C\c2ccc(OC)cc2)CC1
- inhibition: 8%

Compound: Cc1ccc(S(=O)(=O)Cc2ccc(C(=O)NCCCN3CCN(C)CC3)o2)cc1
- inhibition: 1%

Compound: Cn1c(=O)c2c([nH]c(=O)n2C)n(C)c1=O
- inhibition: 0%

Compound: COc1ccccc1CNC(=O)C1CCCN(S(=O)(=O)c2cccc3cccnc23)C1 (stereo not drawn)
- inhibition: 1%

Compound: CC1CCCN(C(=O)C23CCC(C)(C(=O)C2)C3(C)C)C1 (stereo not drawn)
- inhibition: 0%

Compound: CCCNC(=O)C1CN(S(=O)(=O)c2ccccc2)CCN1S(=O)(=O)c1ccccc1 (stereo not drawn)
- inhibition: 0%

Compound: Cc1ccccc1Cc1c(C)nc2c(C(=O)N3CCN(Cc4ccc5c(c4)OCO5)CC3)cnn2c1C
- inhibition: 5%

Compound: O=c1c(-c2ccccc2)coc2c(CN3CCOCC3)c(O)ccc12
- inhibition: 6%

Compound: COc1ccc(CCNS(=O)(=O)c2ccc3c(c2)CCN3C(=O)CCC(=O)O)cc1OC
- inhibition: 0%

Compound: COc1cc(OC)cc(-c2nc3nc(C)c(CCC(=O)O)c(C)n3n2)c1
- inhibition: 0%

Compound: COCCCN(Cc1ccccn1)S(=O)(=O)Cc1ccccc1
- inhibition: 0%

Compound: CCn1nnc(NC(=O)c2ccccc2Br)n1
- inhibition: 0%

Compound: CC12C(=O)N(CCC(=O)O)C(=O)C1C1C=CC2C1 (stereo not drawn)
- inhibition: 0%

Compound: CCOC(=O)COc1ccc(S(=O)(=O)N2CCc3ccccc3C2)cc1
- inhibition: 0%

Compound: Cc1noc(C)c1COC(=O)c1ccccc1Oc1ccccc1
- inhibition: 0%

Compound: Cc1ccc(C(=O)OCC(=O)c2ccc(Cl)s2)s1
- inhibition: 4%

Compound: CCN1C(=O)/C(=C/N(C)c2ccccc2)OC1=S
- inhibition: 4%

Compound: COc1ccc(NC(=O)C(C)Oc2ccc(/C(C)=N\O)cc2)cc1 (stereo not drawn)
- inhibition: 0%

Compound: COc1ccc(C2C3=C(CC(C)(C)CC3=O)Oc3ncn4nc(-c5cccnc5)nc4c32)cc1 (stereo not drawn)
- inhibition: 0%

Compound: CCCC(=O)N1c2ccccc2NC2=C(C(=O)CCC2)C1c1ccc(F)cc1 (stereo not drawn)
- inhibition: 5%

Compound: CC(=O)c1cccc(NS(=O)(=O)c2ccc3c(c2)oc(=O)n3C)c1
- inhibition: 0%

Compound: COc1ccccc1CNS(=O)(=O)c1cccc(S(=O)(=O)N2CCOCC2)c1
- inhibition: 0%

Compound: CCOC(=O)c1cccc(NC2c3ccccc3C(=O)N2Cc2ccco2)c1 (stereo not drawn)
- inhibition: 7%

Compound: CCn1cc(/C=C(/C#N)S(=O)(=O)c2ccccc2)cn1
- inhibition: 2%

Compound: Cc1cccc(-n2c(O)c(C=Nc3ccccc3N)c(=O)[nH]c2=O)c1
- inhibition: 0%

Compound: CCc1nc(NCCCN2CCOCC2)c2oc3ccccc3c2n1
- inhibition: 2%

Compound: Oc1ccc(C=Nc2cccc3ncccc23)c(O)c1
- inhibition: 2%

Compound: Cc1nc2sc(C(c3cccs3)N3CCC(C(N)=O)CC3)c(O)n2n1 (stereo not drawn)
- inhibition: 2%

Compound: CC1=NS(=O)(=O)c2cc(Cl)ccc2N1
- inhibition: 6%

Compound: CC(=O)Oc1ccc(CCC(C)OC(C)=O)cc1 (stereo not drawn)
- inhibition: 8%

Compound: Cc1csc2nc(CSc3nc4ccccc4o3)c(Br)n12
- inhibition: 0%

Compound: CCCCn1c(SCc2cccnc2)nc2c1c(=O)n(C)c(=O)n2C
- inhibition: 0%

Compound: O=C(NC(=O)c1cccc(F)c1)OC[C@@H]1CCCN2CCCC[C@H]12
- inhibition: 0%

Compound: CCC(C)(C(=O)NC1CCCC1)N(C(=O)c1cnccn1)c1c(C)n(C)n(-c2ccccc2)c1=O (stereo not drawn)
- inhibition: 0%

Compound: Cc1nc2nc(-c3cccnc3)nn2c(C)c1Cl
- inhibition: 0%

Compound: CCCCc1nc2n[nH]c(N)c2c2c1CCCC2
- inhibition: 0%

Compound: Cc1ccccc1N(C)S(=O)(=O)c1ccc2[nH]cc(C(=O)NCC3CCCO3)c(=O)c2c1 (stereo not drawn)
- inhibition: 10%

Compound: Cc1nnc(SCCn2c(Br)nc3c2c(=O)n(C)c(=O)n3C)s1
- inhibition: 1%

Compound: Cc1cc(CN2CCN(CCC#N)CC2)c(O)c(C2(C)CCCCC2)c1
- inhibition: 0%

Compound: Cc1noc(C)c1CSc1nnc(-c2ccncc2)n1-c1cccc(Cl)c1C
- inhibition: 0%

Compound: CCOc1ccc2[nH]c(=O)c(C(c3nnnn3CC3CCCO3)N3CCc4ccccc4C3)cc2c1 (stereo not drawn)
- inhibition: 0%

Compound: COCCN(CC(=O)Nc1ccccc1C)S(=O)(=O)c1ccc(S(=O)(=O)N2CCCC2)cc1
- inhibition: 0%

Compound: COc1ccc(/C=N/n2cc(-c3ccc(OC)cc3)nc2N)cc1
- inhibition: 0%

Compound: COc1ccc(C(=O)NCc2ccccc2OC)cc1
- inhibition: 0%

Compound: O=C(NCc1ccc(Cl)cc1)c1ccc(COCC(F)(F)F)o1
- inhibition: 0%

Compound: CN(C)c1ccc(O)c2c1CC1CC3[C@@H](N(C)C)C(=O)C(C(N)=O)=C(O)[C@]3(O)C(=O)C1=C2O (stereo partly drawn)
- inhibition: 0%

Compound: Cc1nc(SCC(=O)Nc2ccccc2C(F)(F)F)c2c(=O)n(C)c(=O)n(C)c2n1
- inhibition: 4%

Compound: CC(=O)NC(C)C(=O)OCC(=O)Nc1ccc(Br)cc1 (stereo not drawn)
- inhibition: 0%

Compound: CCCC(=O)Nc1ccccc1-c1nnn(CC(=O)Nc2ccc(OCC)cc2)n1
- inhibition: 0%

Compound: Cc1ccc2cc(CN(Cc3ccc4c(c3)OCO4)Cc3nnnn3Cc3ccco3)c(=O)[nH]c2c1C
- inhibition: 0%

Compound: CC(=O)OCC(=O)[C@@]1(OC(C)=O)[C@@H](C)C[C@H]2[C@@H]3C[C@H](F)C4=CC(=O)C=C[C@]4(C)[C@@]3(F)[C@@H](O)C[C@@]21C
- inhibition: 0%

Compound: Nc1nc(CSCc2ccccc2)nc(N2CCOCC2)n1
- inhibition: 1%

Compound: CCn1c(SCC(=O)Nc2cc(C)ccc2C)nc2c(c1=O)SC(C)C2 (stereo not drawn)
- inhibition: 0%

Compound: c1ccc(OCCCn2nnc(-c3cccnc3)n2)cc1
- inhibition: 3%

Compound: O=C(O)C1CCCN1C(=O)c1cccs1 (stereo not drawn)
- inhibition: 7%

Compound: O=c1c2ccccc2c(/C=N/n2cnnc2)c(O)n1-c1ccccc1
- inhibition: 2%

Compound: CCc1nc(SCc2cc(Cl)ccc2OC)n[nH]1
- inhibition: 0%

Compound: CCc1nnc(NC(=O)CSc2nnc(-c3ccoc3C)n2CC(C)C)s1
- inhibition: 0%

Compound: O=C(Cc1cccs1)Nc1ccccc1NC(=O)Cc1cccs1
- inhibition: 0%

Compound: COc1cc([C@@H]2[C@H]3CN(C)CC=C3C(C#N)=C(N)C2(C#N)C#N)cc2c1OCO2
- inhibition: 0%

Compound: COc1ccc(CCNC(=O)c2cnn3ccccc23)c(OC)c1OC
- inhibition: 4%

Compound: CCOC(=O)C1CCN(c2nc3ccccc3nc2C(C#N)C(=O)OCCOC)CC1 (stereo not drawn)
- inhibition: 0%

Compound: O=C1CC(c2ccsc2)c2cc3c(cc2N1)OCCO3 (stereo not drawn)
- inhibition: 0%

Compound: CC(C)CNS(=O)(=O)c1ccc(CCC(=O)N2CCOCC2)cc1
- inhibition: 0%

Compound: CCc1ccc2c(CN(CC)Cc3nc4ccccc4c(=O)[nH]3)cc(=O)oc2c1
- inhibition: 0%

Compound: COc1cc(NC(=O)Cc2nn(C)c(=O)c3ccccc23)cc(OC)c1
- inhibition: 0%

Compound: Cc1nc2ccccn2c1C(=O)NCCCN1CCOCC1
- inhibition: 10%

Compound: Cc1cc(=O)n(C)c(=O)n1CCCNc1ccccc1
- inhibition: 2%

Compound: COCCn1c(SCC(=O)c2ccccc2)nc2c(c1=O)SC(C)C2 (stereo not drawn)
- inhibition: 0%

Compound: COCCn1nnnc1C(c1ccc(OC)cc1)N1CCN(c2ccccc2F)CC1 (stereo not drawn)
- inhibition: 0%

Compound: Cc1ccc(S(=O)(=O)N(C)CC(=O)NC2CC(C)(C)NC(C)(C)C2)cc1
- inhibition: 0%

Compound: COc1ccccc1-c1nnc(SCC(=O)N2CC(C)CC(C)C2)o1 (stereo not drawn)
- inhibition: 4%

Compound: CC(=O)N(C(C)=O)c1ncc2c([nH]c3ccccc32)c1C#N
- inhibition: 0%

Compound: CCOC(=O)C1CCN(c2c(NC3CCCCCCC3)c(=O)c2=O)CC1
- inhibition: 3%

Compound: Cc1coc2cc3oc(=O)c4c(c3cc12)CCC4
- inhibition: 11%

Compound: COc1cc(OC)cc(OCC(O)Cn2cnc(-c3ccccc3)c2)c1 (stereo not drawn)
- inhibition: 0%

Compound: Cc1onc(-c2ccccc2Cl)c1C(=O)Nc1cccc(-c2cn3cccnc3n2)c1
- inhibition: 7%

Compound: Cc1cc(NC(=O)COC(=O)c2cccc(S(=O)(=O)N3CCOCC3)c2)no1
- inhibition: 1%

Compound: CCc1nnc(NC(=O)CSc2nnc(CSc3nc(C)cc(C)n3)n2CC)s1
- inhibition: 1%

Compound: CS(=O)(=O)N(CC(=O)Nc1ccc2c(c1)OCO2)Cc1ccc(Cl)cc1
- inhibition: 0%

Compound: CNC(=O)c1ccc(N(Cc2ccccc2C)S(C)(=O)=O)cc1
- inhibition: 7%

Compound: Cc1cccc(N(CC(N)=O)S(C)(=O)=O)c1C
- inhibition: 0%

Compound: O=C(NC1CCCCC1)c1nc2c(nnn2Cc2ccccc2Cl)c(=O)[nH]1
- inhibition: 0%

Compound: Cc1nc2c(-c3ccccc3)c(C)nn2c(C)c1CCC(=O)O
- inhibition: 0%

Compound: Nn1c(SCC(=O)Nc2ccc(Oc3ccccc3)cc2)nnc1C1CC1
- inhibition: 7%

Compound: NC(=O)c1sc2nc3c(c(-c4ccco4)c2c1N)CCC3
- inhibition: 0%

Compound: CCOC(=O)c1sc(=NC(=O)c2ccc(OC)c(OC)c2)n(C)c1C
- inhibition: 2%

Compound: Cc1ccc(Cn2c(SCC(N)=O)nc3c2c(=O)n(C)c(=O)n3C)cc1
- inhibition: 0%

Compound: CCc1c(C)nc2ncnn2c1N1CCC(C(=O)NCc2cccc(OC)c2)CC1
- inhibition: 0%
